Assay outcomes as filed in PubChem.
The list is not random: actives were taken first. Their share in the collection is about 0.78%.
GASC-1 inh = inhibitors of GASC-1 histone demethylase, primary screen, biochemical, fluorescence, DELFIA europium. GST-JMJD2C(1-420) H3K9me3 demethylation. inhibition, % at 2.35 µM. actives 0.069% (n = 330,000);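 active = more than half of a compound's replicate wells show inhibition beyond 50%, single wells judged on their own value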;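 also: signal counts dimethyl H3K9 product captured on neutravidin plate; 0% = median of DMSO wells and 100% = 0.3 times that DMSO median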
V-ATPase pH = regulators of yeast V-ATPase proton pumping, primary screen, pHLuorin cytosolic pH fluorescence; actives 0.37% (n = 350,000); AID 504577, 2011; response, % at 10 µM; S. cerevisiae; in the data active = response mostly above about 7.3%, no sharp cut-off; inactive = mostly below about 5.4%; also: actives read high
Yeast superoxide = reduction of superoxide in aged yeast, primary screen, HTS. S. cerevisiae aged cells, superoxide DHE fluorescence; active compounds read low. superoxide response (% of plate mean), % at 10 µM. actives 0.18% (n = 330,000). AID 2690, 2010;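 active = superoxide response under a set limit, about three screen SD below normal, cut at about 65% in these data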;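 also: yeast aged for seven days with compound at 30 °C before DHE staining; 100% = average MFI of all compound-treated wells on the plate with controls excluded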
PKA-R2B act = activators of PKA-R2B holoenzyme, primary screen, biochemical, fluorescence polarization, Cy5-IP20, human | activation, % at 11.4 µM | actives 0.079% (n = 340,000) | cAMP-dependent protein kinase catalytic subunit beta (Homo sapiens) + cAMP-dependent … | PKA-R2B holoenzyme dissociation; R2B truncated from residue 108, S112A mutant; 0% DMSO only, 100% 113 µM cGMP;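 active = activation above a cutoff set at the mean over all compounds plus 3 SD, cut at about 18% in these data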;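 also: higher means more holoenzyme dissociation and a rise in polarization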
Target sequence (P31323 whole entry, looked up, other chains not shown, the tested form may be a part): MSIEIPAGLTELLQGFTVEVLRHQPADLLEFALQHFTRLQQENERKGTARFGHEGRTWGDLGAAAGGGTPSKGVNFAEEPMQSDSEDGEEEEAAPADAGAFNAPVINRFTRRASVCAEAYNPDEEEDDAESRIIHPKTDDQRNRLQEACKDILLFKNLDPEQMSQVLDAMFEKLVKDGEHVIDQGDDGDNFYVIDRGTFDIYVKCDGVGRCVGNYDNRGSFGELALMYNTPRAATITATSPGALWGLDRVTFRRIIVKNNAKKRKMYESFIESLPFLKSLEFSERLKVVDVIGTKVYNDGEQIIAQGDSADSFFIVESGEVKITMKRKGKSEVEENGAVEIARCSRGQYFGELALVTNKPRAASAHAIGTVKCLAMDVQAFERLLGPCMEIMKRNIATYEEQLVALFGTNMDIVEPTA
PolyA inh = polyadenylation inhibitors in yeast reporter cells, primary screen, luminescence, S. cerevisiae; S. cerevisiae SKY197-pL101 polyadenylation reporter, beta-gal luminescence; efflux-impaired pdr1/pdr3 knockout yeast; score 100 = 6 SD above DMSO; activity score, % at 12 µM; actives 0.02% (n = 300,000); AID 1875, 2009;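 active = lowest replicate activity score at least 50, where 100 means six control SD above control mean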;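 also: yeast exposed to compound for 9 h at 30 °C; higher score means more reporter readthrough which indicates perturbed polyadenylation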
PKA-R1A activ = activators of PKA-R1A holoenzyme, primary screen, biochemical, fluorescence polarization, Cy5-IP20, bovine R1A, mouse PKAc. cAMP-dependent protein kinase type I-alpha regulatory subunit (Bos taurus) + …. actives 0.083% (n = 340,000). activation, % at 11.4 µM. PKA-R1A dissociation; scaled: DMSO 0%, 113 µM cGMP 100%;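 active = percent activation above the mean of all tested compounds plus 3 SD, cut at about 19% in these data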;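 also: higher means more PKAc released from R1A so a rise in polarization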
Superoxide pick = superoxide lowering in aged yeast cells, confirmation, cherry picked compounds | shares compounds with Yeast superoxide | S. cerevisiae aging, superoxide DHE fluorescence; active compounds read low | superoxide response (% of plate), % at 10 µM | actives 1% (n = 850);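 active = superoxide signal below 65% of the plate average of sample wells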;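 also: cells aged with compound for 7 days at 30 degrees C before staining; 100% equals mean DHE fluorescence of all compound wells on the plate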
DHE counter = DHE quenching or ROS scavenging interference in aged yeast, artefact control for yeast caloric restriction mimetic project, S. cerevisiae BY4741, flow cytometry; 850 tested, under 10 active; DHE fluorescence; active compounds read low; shares compounds with Yeast superoxide; fluorescence response, % at 10 µM; AID 435000, 2010;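 active = fluorescence response below 15%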;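 also: percent of the mean fluorescence averaged over all compound wells on the plate; lower means stronger quenching of DHE signal or ROS scavenging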
* hit, by the source's call; ? = inconclusive; · = no result shown.

SMILES	GASC-1 inh	V-ATPase pH	Yeast superoxide	PKA-R2B act	PolyA inh	PKA-R1A activ	Superoxide pick	DHE counter
CC(=O)c1ccc(NC(=S)NC(=O)/C=C/c2ccc(F)cc2)cc1	8	-2	49*	-1	-12	9	102	105
CCN(CC)S(=O)(=O)c1cc(OC)c(Cl)cc1Cl	-2	0	58*	-5	5	9	98	101
COc1ccccc1NC(=O)CN1CCN(c2ccccn2)CC1	39	2	136	-5	20	6	99	117
O=C(CN1CCN(c2ccccn2)CC1)Nc1cccc(Cl)c1Cl	-1	-2	86	-9	-4	5	111	109
CSc1ccc(/C=C(\C#N)C(=O)NC2CCCCC2)cc1	-4	-2	60*	-4	-7	2	102	91
C/C(CCC12CC3CC(CC(C3)C1)C2)=N\NC(N)=S	-4	0	64*	-6	-5	1	114	104
C#Cc1cccc(-n2nnc(C(=O)OC)c2-c2ccccc2)c1	-20	3	52*	-3	1	0	96	94
O=C(CCc1nnc(CCCCc2ccccc2)o1)N1CCC(N2CCCC2)CC1	-23	1	105	-7	3	0	·	·
C=CCNC(=O)C1CC(=O)N(c2ccc(OCC(=O)Nc3ccc(CC)cc3)cc2)C1 (stereo not given)	?	0	58*	5	-18	2	112	111
CC1Oc2ccccc2N(CC(=O)c2ccccc2)C1=O (stereo not given)	-29	-3	60*	12	9	-7	111	93
CCOc1nc(-c2ccccc2)c2cc(Br)ccc2n1	-5	-2	89	4	4	5	·	·
COc1ccc(CC(=O)NC2CCS(=O)(=O)C2)cc1 (stereo not given)	-6	-2	98	-2	-11	8	·	·
COc1ccc(S(=O)(=O)NCc2ccco2)cc1N(C)S(=O)(=O)c1ccccc1	3	-3	99	6	-8	-3	·	·
CC(=O)Nc1ccc(NC(=O)COC(=O)c2cc(S(=O)(=O)N3CCCC3)ccc2O)cc1	2	0	62*	-10	·	-17	104	101
COc1ccc(NC(=O)N2CCc3ccccc3C2)cc1	-5	-1	52*	-8	4	2	101	102
CCC(C)(C(=O)NC1CCCC1)N(C(=O)Cc1cccs1)c1c(C)n(C)n(-c2ccccc2)c1=O (stereo not given)	-4	1	102	-2	-7	-3	·	·
COc1ccc(C(=O)c2ccc([N+](=O)[O-])cc2)c(OC)c1OC	·	1	·	2	·	-13	·	·
C[C@H](CO)N1C[C@H](C)[C@H](CN(C)C(=O)Nc2ccc(-c3cccs3)cc2)OCc2cnnn2CCCC1=O	·	1	·	9	·	6	·	·
CCc1ccc(NC(=O)CSc2n[nH]c(C)c2[N+](=O)[O-])cc1	1	-2	92	-8	-8	-9	·	·
Cc1nc(SCC(=O)NCC2CCCO2)[nH]c(=O)c1C (stereo not given)	-3	-10	97	-6	?	17	·	·
CCN(C(=O)CSc1ncccc1C(=O)OC(C)C)c1cccc(C)c1	8	6	63*	0	-3	2	112	101
Cc1n[nH]c(=S)n(/N=C/c2cccc([N+](=O)[O-])c2)c1=O	-10	3	61*	-2	-12	-7	97	95
O=C(O)C1OC1(c1ccccc1Cl)c1ccccc1Cl (stereo not given)	·	-4	·	-5	·	3	·	·
COc1ccc(NC(=O)CCn2c(=S)[nH]c3ccccc3c2=O)cc1	1	-3	65*	9	4	-5	115	112
CCOC(=O)C1C(c2cccc(F)c2)NC(=S)NC1(O)C(F)(F)F (stereo not given)	-4	-1	98	-6	15	0	·	·
SMILES	GASC-1 inh	V-ATPase pH	Yeast superoxide	PKA-R2B act	PolyA inh	PKA-R1A activ	Superoxide pick	DHE counter
CCN(CC(O)Cn1c2ccccc2c2ccccc21)S(=O)(=O)c1ccc(F)cc1 (stereo not given)	2	2	107	1	·	-19	·	·
CCOC(=O)C1(C)NC(c2cccs2)C2C(=O)N(c3ccc(OC)cc3)C(=O)C21 (stereo not given)	55*	·	94	·	5	·	·	·
CC(=O)c1ccc(S(=O)(=O)N2CCN(C(=O)CN3C(=O)NC4(CCCC4)C3=O)CC2)cc1	-3	-2	103	1	12	-7	·	·
Cc1ccc(OC(=O)c2sc(Cl)nc2C)cc1C	·	0	100	1	5	-2	·	·
CCN(CC(=O)Nc1ccccc1SC)Cc1nc2ccccc2c(=O)[nH]1	-2	3	62*	4	8	-2	·	·
CC(C)CCNC(=O)c1cn(CC(C)C)c(=O)c2c1c1ccccc1n2C	1	2	101	2	-13	-10	·	·
CC1CCCN(S(=O)(=O)c2ccc(C(=O)Nc3nnc(C4CC4)o3)cc2)C1 (stereo not given)	-1	1	65*	7	10	12	93	100
CN1CCN(C2=Cc3ccccc3Sc3cc(F)c(F)cc32)CC1	-6	1	73	1	-10	-1	·	·
O=C(/C=C/c1ccc(F)cc1)Nc1cc(S(=O)(=O)N2CCOCC2)ccc1N1CCOCC1	·	·	·	4	·	9	·	·
CN(C)CCCNC1=CC(=O)OC12CCCCC2	36	2	94	0	-6	-6	·	·
CC1(C)CC(=O)C(C(c2ccc(F)cc2)C2C(=O)CC(C)(C)CC2=O)C(=O)C1	-5	-2	109	-7	7	-12	·	·
NC(=O)c1ccc(NC(=O)COC(=O)c2ccccc2Nc2ccccc2)cc1	-3	22	56*	9	-10	-2	96	98
O=C(O)CN1C(=O)C(=O)N(Cc2ccccc2F)C1=O	9	-3	109	2	3	-1	·	·
CC(=O)Oc1ccc(/C=N/NC2=NS(=O)(=O)c3ccccc32)cc1	3	1	99	1	-7	4	·	·
CCn1c(SCC(=O)Nc2nnc(C)s2)nnc1-c1ccncc1	-3	1	108	6	-11	1	·	·
